Compound activity: PubChem, several laboratories
Rows were chosen to be rich in hits. Some 4.7% of all compounds tested hit in one or more screens of this group.
Calb FLC: C. albicans growth inhibition with fluconazole, primary screen, CaCi-2 strain, Alamar Blue fluorescence; C. albicans CaCi-2 (fluconazole-resistant clinical isolate) + fluconazole, 48 h; growth inhibition, % (test concentration not listed); AID 1979, 2009; actives 0.57% (n = 300,000);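 active = growth inhibition above about 58% in most replicates, limit read from the data, passing the limit was not always enough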;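 also: all wells also contain fluconazole at 8 µg/ml as a sub-toxic cotreatment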
PfHsp90 yeast 2: growth inhibition of PfHsp90-expressing yeast, primary screen, antimalarial PfHsp90 inhibitor project, S. cerevisiae, BacTiter-Glo luminescence, single point, set 2 | BacTiter-Glo ATP, 48 h; yeast lacking PDR1 and PDR3 efflux regulators | AID 504621, 2011 | actives 0.32% (n = 310,000) | inhibition, % at 9.4 µM;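 active = every replicate shows inhibition above about 80%, whatever the replicate mean, limit read from the data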
SKKanGAS inh: S. pyogenes SKKanGAS growth inhibitors in kanamycin, primary screen, streptokinase expression inhibitor project, SKKanGAS strain, BacTiter-Glo luminescence; 6 h; inhibition, % at 7.5 µM; actives 1.3% (n = 300,000);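 active = mean replicate score, as percent of positive control median, at least 50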;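 also: strain carries kanamycin resistance gene driven by streptokinase promoter and grows in 40 µg/ml kanamycin; loss of luminescence reflects streptokinase promoter inhibition or plain growth inhibition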
tim10-1 inh: growth inhibitors of tim10-1 mutant yeast, primary screen, luminescence, uHTS; inhibition, % at 20 µM; S. cerevisiae tim10-1 ts strain growth, BacTiter-Glo, 24 h; actives 2.2% (n = 330,000);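 active = inhibition of at least 40%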;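 also: mutant grown at 25 °C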
TIM10 inh: growth inhibitors of isogenic TIM10 control yeast, primary screen, counter-screen for tim10-1 yeast inhibitor project, luminescence, uHTS; S. cerevisiae TIM10 strain growth, BacTiter-Glo luminescence, 24 h; inhibition, % at 10 µM; actives 1.4% (n = 330,000); AID 463195, 2010;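 active = inhibition of 40% or more at the single tested concentration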;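 also: wild-type TIM10 isogenic control strain grown at permissive 25 °C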
tim23-1 inh: growth inhibitors of tim23-1 mutant yeast, primary screen, luminescence, uHTS; S. cerevisiae tim23-1 growth, BacTiter-Glo luminescence, 24 h; inhibition, % at 20 µM; actives 1.3% (n = 330,000);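 active = growth inhibition of the mutant yeast at or above 50%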;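 also: temperature-sensitive mutant grown at 25 °C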
Hits are given with their value.

Screening COc1ccc(C(=O)Nc2sc(C)c(-c3ccccc3)c2C#N)cc1OC returned Calb FLC inactive, PfHsp90 yeast 2 inactive, SKKanGAS inh 54, tim10-1 inh inactive, TIM10 inh inactive and tim23-1 inh inactive.
`CC(=O)N/C(=C\c1ccccc1)C(=O)OCC(=O)Nc1ccc(C)c(S(=O)(=O)N(C)C)c1` gave PfHsp90 yeast 2 inactive, tim10-1 inh inactive, TIM10 inh inactive and tim23-1 inh inactive.
`CN(C)C(=S)NC(=S)Nc1ccc2ccccc2c1` gave PfHsp90 yeast 2 inactive.
COc1ccc(C(=O)NNC(=S)NC(=O)C(C)(C)C)cc1 was read as Calb FLC inactive, PfHsp90 yeast 2 inactive, SKKanGAS inh 68.4, tim10-1 inh inactive, TIM10 inh inactive and tim23-1 inh inactive.
`C[C@H]1[C@H](C)CC[C@]2(C)CC[C@]3(C)C(=CC[C@@H]4[C@@]5(C)CC[C@@H](O)[C@](C)(C(=O)O)[C@@H]5CC[C@]43C)[C@H]12` gave SKKanGAS inh 101.5.
Cc1ccc(OCc2ccc(C(=O)NN)o2)cc1C was read as Calb FLC inactive, PfHsp90 yeast 2 inactive, SKKanGAS inh inactive, tim10-1 inh inactive, TIM10 inh inactive and tim23-1 inh inactive.
For CCC(C)n1c(SCC(=O)Nc2cc(C)on2)nc2ccccc2c1=O (stereo unspecified) the results were Calb FLC inactive, PfHsp90 yeast 2 inactive, SKKanGAS inh inactive, tim10-1 inh inactive, TIM10 inh inactive and tim23-1 inh inactive.
Screening CCOC(=O)CSc1cc(CSc2ccccc2)nc(-c2ccccc2)n1 returned Calb FLC inactive, SKKanGAS inh inactive, tim10-1 inh inactive, TIM10 inh inactive and tim23-1 inh inactive.
Cc1ccc2nc3cc([N+](=O)[O-])cc([N+](=O)[O-])c3cc2c1 was read as PfHsp90 yeast 2 inactive.
CC(=O)NNC(=O)c1[nH]c2ccc(Br)cc2c1-c1ccccc1 was read as Calb FLC inactive, PfHsp90 yeast 2 inactive, SKKanGAS inh inactive, tim10-1 inh inactive, TIM10 inh inactive and tim23-1 inh inactive.
`CC1CCN(C2CC(=O)N(c3ccc(Br)cc3Br)C2=O)CC1` (stereo unspecified) gave Calb FLC inactive, PfHsp90 yeast 2 107.4, SKKanGAS inh inactive, tim10-1 inh inactive, TIM10 inh inactive and tim23-1 inh inactive.
For COc1ccc(CN2CC(C(=O)N3CC(C)CC(C)C3)CC2=O)cc1 (stereo unspecified) the results were Calb FLC inactive, PfHsp90 yeast 2 inactive, SKKanGAS inh inactive, tim10-1 inh inactive, TIM10 inh inactive and tim23-1 inh inactive.
`CCCC(=O)Oc1c(S(=O)(=O)c2ccc(C)cc2)c(C)nn1C(C)(C)C` gave Calb FLC inactive, PfHsp90 yeast 2 inactive, SKKanGAS inh inactive, tim10-1 inh inactive, TIM10 inh inactive and tim23-1 inh inactive.
For CCc1ccc(N=C2NC(=O)/C(=C/c3cc(OC)c(O)c(OC)c3)S2)cc1 the results were Calb FLC inactive, PfHsp90 yeast 2 inactive, SKKanGAS inh 59.0, tim10-1 inh inactive, TIM10 inh inactive and tim23-1 inh inactive.
Cc1cccc(C)c1NC(=O)COC(=O)c1ccc([N+](=O)[O-])o1 was read as Calb FLC inactive, PfHsp90 yeast 2 87, SKKanGAS inh inactive, tim10-1 inh inactive, TIM10 inh inactive and tim23-1 inh inactive.
`O=C(Nc1nnc(-c2ccc(Cl)cc2)o1)c1cccc(N2C(=O)CCC2=O)c1` gave Calb FLC inactive, PfHsp90 yeast 2 inactive, SKKanGAS inh 69.5, tim10-1 inh inactive, TIM10 inh inactive and tim23-1 inh inactive.
For Clc1cc(CSc2ccccc2)nc(-c2ccccc2)n1 the results were Calb FLC inactive, PfHsp90 yeast 2 inactive, SKKanGAS inh 58, tim10-1 inh inactive, TIM10 inh inactive and tim23-1 inh inactive.
Screening Oc1ccc(Cl)cc1Sc1cc(Cl)ccc1O returned PfHsp90 yeast 2 102.
